The panel holds about 79,000 compounds, 15% with a hit somewhere; the sample as a whole holds those more often. The source made the active and inactive calls. Rule as the data show it: active = growth inhibition above about 70%; inactive = the rest.
Key:
[1] = NCI Yeast Anticancer Drug Screen. Data for the wt2 strain (AID 169);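 also: 0% = growth of vehicle-treated yeast cultures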; settings: S. cerevisiae wt2 strain growth inhibition, active compounds read high
Summary of the method: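 Steps: yeast strain treated with compound; growth recorded; inhibition calculated relative to cultures given vehicle alone.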

[2] = NCI Yeast Anticancer Drug Screen. Data for the mlh1 strain (AID 171);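 also: 0% = growth of vehicle-treated control cultures of the same strain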; settings: S. cerevisiae mlh1 strain growth inhibition, active compounds read high
Summary of the method: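 Yeast screen: mutant strain plus compound, growth scored against vehicle control wells.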

[3] = NCI Yeast Anticancer Drug Screen. Data for the sgs1 strain (AID 173);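 also: 0% = growth of vehicle-only control cultures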; settings: S. cerevisiae sgs1 mutant, active compounds read high
Summary of the method: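 Inhibition of yeast growth served as the measure. The mutant strain was treated with each compound, and growth was normalised to cultures receiving vehicle alone.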

[4] = NCI Yeast Anticancer Drug Screen. Data for the mlh1 rad18 strain (AID 175); settings: S. cerevisiae mlh1 rad18 strain growth inhibition, active compounds read high
Summary of the method: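 Compound-treated yeast growth, normalised to vehicle controls. Strain bears defined DNA repair mutations.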

[5] = NCI Yeast Anticancer Drug Screen. Data for the rad52 strain (AID 147);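 also: 0% = growth of vehicle-treated control cultures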; settings: S. cerevisiae rad52 mutant growth inhibition, active compounds read high
Summary of the method: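 Genetically altered yeast (DNA damage repair defect) treated with compound; inhibition calculated relative to vehicle.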

[6] = NCI Yeast Anticancer Drug Screen. Data for the wt1 strain (AID 149);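 also: 0% = growth of vehicle-treated wt1 cultures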; settings: S. cerevisiae wt1 strain (SPY 50644) growth inhibition, active compounds read high
Summary of the method: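 Growth inhibition read against vehicle controls after compound exposure of the wt1 yeast strain.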

[7] = NCI Yeast Anticancer Drug Screen. Data for the rad50EPP+ strain (AID 151);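 also: 0% = growth of vehicle-treated control cultures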; settings: S. cerevisiae rad50 mutant strain, active compounds read high
Summary of the method: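 Strain rad50EPP+; compound exposure; % growth inhibition vs vehicle.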

[8] = NCI Yeast Anticancer Drug Screen. Data for the mgt1 strain (AID 153); settings: S. cerevisiae mgt1 mutant growth inhibition, active compounds read high
Summary of the method: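 Read-out: yeast growth inhibition vs vehicle control. Strain mgt1, drawn from a panel altered in DNA damage repair or cell cycle control.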

[9] = NCI Yeast Anticancer Drug Screen. Data for the rad50 strain (AID 155);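 also: 0% = growth of vehicle-only cultures of the same strain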; settings: S. cerevisiae rad50 strain growth inhibition, active compounds read high
Summary of the method: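 Readout: growth inhibition relative to vehicle-treated cultures. Compound exposure was carried out in a genetically defined yeast strain deficient in DNA damage repair.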

[10] = NCI Yeast Anticancer Drug Screen. Data for the mec2-1 strain (AID 157); settings: S. cerevisiae mec2-1 strain, active compounds read high
Summary of the method: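 Cells of the genetically defined mec2-1 yeast strain are incubated with test compound. Inhibition of growth is calculated against vehicle-treated controls.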

[11] = NCI Yeast Anticancer Drug Screen. Data for the rad14 strain (AID 159);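 also: 0% = growth of vehicle-treated control cultures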; settings: S. cerevisiae rad14 strain growth inhibition, active compounds read high
Summary of the method: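 Growth inhibition vs vehicle controls; genetically altered yeast strain (DNA damage repair defect) treated with test compounds.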

[12] = NCI Yeast Anticancer Drug Screen. Data for the sgs1 mgt1 strain (AID 161);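 also: 0% = growth of cultures given vehicle only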; settings: S. cerevisiae sgs1 mgt1 strain, active compounds read high
Summary of the method: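 Genetically altered yeast, compound exposure, growth inhibition relative to vehicle.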

[13] = NCI Yeast Anticancer Drug Screen. Data for the CLN2oe strain (AID 163);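 also: 0% = growth of vehicle-only control cultures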; settings: S. cerevisiae CLN2oe strain, active compounds read high
Summary of the method: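 Strain altered in cell-cycle control, incubated with compound; growth compared to solvent-treated controls.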

[14] = NCI Yeast Anticancer Drug Screen. Data for the cln2 rad14 strain (AID 165);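 also: 0% = growth equal to vehicle treated cultures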; settings: S. cerevisiae cln2 rad14 strain, active compounds read high
Summary of the method: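 The screen exposed genetically defined yeast (cln2 rad14) to test compounds and scored growth inhibition relative to vehicle-treated controls.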

[15] = NCI Yeast Anticancer Drug Screen. Data for the bub3 strain (AID 167); settings: S. cerevisiae bub3 mutant strain, active compounds read high
Summary of the method: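 Readout: yeast growth inhibition, expressed relative to vehicle-only wells. The test organism is a mutant strain from a panel with lesions in DNA repair or checkpoint genes.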

[16] = NCI Yeast Anticancer Drug Screen. Data for the rad18 strain (AID 177); settings: S. cerevisiae rad18 mutant growth inhibition, active compounds read high
Summary of the method: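 Inhibition values reflect reduced yeast growth compared with vehicle-treated controls, using a strain engineered with a DNA damage repair defect.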

[17] = at 5.0 µM (retest, dose inferred, filed as 0.5)
[18] = at 50.0 µM (retest, dose inferred, filed as 5.0)

Measured: growth inhibition

O=CC=C(c1ccccc1)c1ccccc1
inactive: [1]; at 1.2 µM 4% | [1]; at 3.7 µM 9% | [1]; at 11.0 µM 6% | [1]; at 33.0 µM 22% | [2]; at 1.2 µM 5% | [2]; at 3.7 µM 10% | [2]; at 11.0 µM 16% | [2]; at 33.0 µM 19% | [3]; at 1.2 µM -3% | [3]; at 3.7 µM 4% | [3]; at 11.0 µM 11% | [3]; at 33.0 µM 43% | [4]; [17] 16% | [4]; at 50.0 µM 28.4%
active: [1]; at 100.0 µM 97% | [2]; at 100.0 µM 99% | [3]; at 100.0 µM 99% | [4]; [18] 90%

COC(=O)CCNc1c2ccccc2nc2cccc([N+](=O)[O-])c12
active: [5]; at 1.2 µM 97% | [5]; at 3.7 µM 97% | [5]; at 11.0 µM 97% | [5]; at 33.0 µM 98% | [5]; at 100.0 µM 98% | [6]; at 1.2 µM 79% | [6]; at 3.7 µM 87% | [6]; at 11.0 µM 96% | [6]; at 33.0 µM 97% | [6]; at 100.0 µM 97% | [7]; at 11.0 µM 80% | [7]; at 33.0 µM 93% | [7]; at 100.0 µM 97% | [8]; at 3.7 µM 74% | [8]; at 11.0 µM 87% | [8]; at 33.0 µM 97% | [8]; at 100.0 µM 97% | [9]; at 1.2 µM 95% | [9]; at 3.7 µM 95% | [9]; [17] 95% | [9]; at 11.0 µM 96% | [9]; at 33.0 µM 97% | [9]; [18] 98% | [9]; at 50.0 µM 86% | [9]; at 100.0 µM 97% | [10]; at 1.2 µM 97% | [10]; at 3.7 µM 97% | [10]; [17] 90% | [10]; at 11.0 µM 98% | [10]; at 33.0 µM 98% | [10]; [18] 99% | [10]; at 50.0 µM 91.3% | [10]; at 100.0 µM 98% | [11]; at 1.2 µM 99% | [11]; at 3.7 µM 99% | [11]; at 11.0 µM 99% | [11]; at 33.0 µM 99% | [11]; at 100.0 µM 99% | [12]; [17] 94% | [12]; [18] 98% | [12]; at 50.0 µM 81.2% | [13]; at 11.0 µM 89% | [13]; at 33.0 µM 96% | [13]; at 100.0 µM 98% | [14]; [17] 99% | [14]; [18] 99% | [14]; at 50.0 µM 89.4% | [15]; at 33.0 µM 96% | [15]; [18] 99% | [15]; at 50.0 µM 84% | [15]; at 100.0 µM 99% | [1]; at 11.0 µM 85% | [1]; at 33.0 µM 97% | [1]; at 100.0 µM 99% | [2]; at 1.2 µM 84% | [2]; at 3.7 µM 91% | [2]; at 11.0 µM 95% | [2]; at 33.0 µM 96% | [2]; at 100.0 µM 97% | [3]; at 1.2 µM 97% | [3]; at 3.7 µM 96% | [3]; at 11.0 µM 98% | [3]; at 33.0 µM 98% | [3]; at 100.0 µM 98% | [4]; [17] 96% | [4]; [18] 99% | [4]; at 50.0 µM 81.1% | [16]; at 1.2 µM 97% | [16]; at 3.7 µM 97% | [16]; at 11.0 µM 95% | [16]; at 33.0 µM 97% | [16]; at 100.0 µM 97%
inactive: [7]; at 1.2 µM 18% | [7]; at 3.7 µM 49% | [8]; at 1.2 µM 61% | [13]; at 1.2 µM 7% | [13]; at 3.7 µM 50% | [15]; at 1.2 µM -13% | [15]; at 3.7 µM 11% | [15]; [17] 10% | [15]; at 11.0 µM 66% | [1]; at 1.2 µM 5% | [1]; at 3.7 µM 27%

CC[C@@]1(O)C(=O)OCc2c1cc1n(c2=O)Cc2cc3c(CN(C)C)c(O)ccc3nc2-1
inactive: [5]; at 1.2 µM 5% | [5]; at 3.7 µM 13% | [5]; at 11.0 µM 41% | [5]; at 33.0 µM 68% | [6]; at 1.2 µM -1% | [6]; at 3.7 µM -1% | [6]; at 11.0 µM -2% | [6]; at 33.0 µM -2% | [6]; at 100.0 µM -6% | [7]; at 1.2 µM 30% | [7]; at 3.7 µM 29% | [7]; at 11.0 µM 22% | [7]; at 33.0 µM 23% | [7]; at 100.0 µM 30% | [8]; at 1.2 µM 11% | [8]; at 3.7 µM 2% | [8]; at 11.0 µM 3% | [8]; at 33.0 µM 11% | [8]; at 100.0 µM 18% | [9]; at 1.2 µM 6% | [9]; at 3.7 µM 18% | [9]; [17] 21% | [9]; at 11.0 µM 40% | [10]; at 1.2 µM -2% | [10]; at 3.7 µM -2% | [10]; [17] -3% | [10]; at 11.0 µM -1% | [10]; at 33.0 µM 2% | [10]; [18] -1% | [10]; at 50.0 µM 12.4% | [10]; at 100.0 µM 10% | [11]; at 1.2 µM -1% | [11]; at 3.7 µM -4% | [11]; at 11.0 µM -2% | [11]; at 33.0 µM -6% | [11]; at 100.0 µM -4% | [12]; [17] -3% | [12]; [18] -3% | [12]; at 50.0 µM 4.5% | [13]; at 1.2 µM -2% | [13]; at 3.7 µM -4% | [13]; at 11.0 µM -6% | [13]; at 33.0 µM -13% | [13]; at 100.0 µM -1% | [14]; [17] -3% | [14]; [18] -12% | [14]; at 50.0 µM -5.5% | [15]; at 1.2 µM 0% | [15]; at 3.7 µM -1% | [15]; [17] -3% | [15]; at 11.0 µM -3% | [15]; at 33.0 µM -14% | [15]; [18] -10% | [15]; at 50.0 µM -14.6% | [15]; at 100.0 µM -11% | [1]; at 1.2 µM -1% | [1]; at 3.7 µM 7% | [1]; at 11.0 µM -3% | [1]; at 33.0 µM -2% | [1]; at 100.0 µM -12% | [2]; at 1.2 µM 0% | [2]; at 3.7 µM -4% | [2]; at 11.0 µM -3% | [2]; at 33.0 µM 0% | [2]; at 100.0 µM 0% | [3]; at 1.2 µM -3% | [3]; at 3.7 µM 0% | [3]; at 11.0 µM 0% | [3]; at 33.0 µM 6% | [3]; at 100.0 µM 5% | [4]; [17] 0% | [4]; [18] 3% | [4]; at 50.0 µM 12.2% | [16]; at 1.2 µM 28% | [16]; at 3.7 µM 23% | [16]; at 11.0 µM 28% | [16]; at 33.0 µM 16% | [16]; at 100.0 µM 9%
active: [5]; at 100.0 µM 87% | [9]; at 33.0 µM 79% | [9]; [18] 85% | [9]; at 50.0 µM 80.7% | [9]; at 100.0 µM 92%
